According to PubChem BioAssay (EPA / NIEHS):
Results filed as inconclusive are left out. A structure can be active in one record and inactive in another. Active and inactive are the calls of the source. The calls were made as follows, unless noted: active = hit-call score of the fitted dose curve at least 0.9, where 1 is the maximum; inconclusive = response in the unintended direction; inactive = score below 0.9.

Assays:
[1] = ATG_TGFb_CIS: Attagene CIS-FACTORIAL HepG2 Assay for human Transforming Growth Factor (TGF) (AID 2282967; active = hit-call score of the fitted dose curve at least 0.9, where 1 is the maximum; inactive = score below 0.9); details: HepG2 Attagene CIS TGFb reporter, mRNA transcription; actives raise or lower the signal
Outline: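 Transcript-level reporter readout: HepG2 transfectants, 24 h exposure, RNA to cDNA, reporter-specific PCR, fluorescent primer extension, capillary sizing against ROX standards. Gain- or loss-of-signal relative to DMSO.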

[2] = molecular target: Nuclear receptor subfamily 1 group I member 3 (Homo sapiens) (UniProt Q14994); experiment: ATG_CAR_TRANS: Attagene TRANS-FACTORIAL HepG2 Assay for human Constitutive Androstane Receptor (CAR) (AID 2282969); details: HepG2 Attagene TRANS-FACTORIAL CAR reporter;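 also: activators raise reporter mRNA above DMSO so AC50 marks induction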
Outline: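 HepG2 cells transiently transfected with GAL4-UAS reporter units; TRANS format reads activity of exogenous chimeric NR-Gal4 protein. After 24 h dosing, reporter mRNA quantified by RT-PCR, 6-FAM labelling and capillary electrophoresis; gain of signal fitted against DMSO.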

[3] = molecular target: X-box-binding protein 1 (Homo sapiens) (UniProt P17861); experiment: ATG_Xbp1_CIS: Attagene CIS-FACTORIAL HepG2 Assay for human X-box Binding Protein 1 (XBP1) (AID 2282972; active = hit-call score of the fitted dose curve at least 0.9, where 1 is the maximum; inactive = score below 0.9); details: HepG2 XBP1 cis-element reporter, Attagene multiplex; actives raise or lower the signal
Outline: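 HepG2, transient MRTU transfection (cis-promoter driven), 24 h compound exposure. Total RNA → oligo(dT) RT → PCR → 6-FAM labeling → HpaI cut → CE. Bidirectional fit vs DMSO.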

[4] = ATG_M_19_TRANS: Attagene TRANS-FACTORIAL HepG2 Assay for M19 Transcription Factor (Internal Marker) (AID 2282974); details: HepG2 Attagene TRANS-FACTORIAL M19 internal marker reporter
Outline: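 HepG2 transiently transfected with GAL4-UAS multiplex reporter constructs, exposed 24 h; reporter RNA quantified by RT-PCR, 6-FAM labeling, HpaI digestion and capillary electrophoresis; internal background marker fitted upward versus DMSO.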

[5] = ATG_GAL4_TRANS: Attagene TRANS-FACTORIAL HepG2 Assay for GAL4 (Internal Marker) (AID 2282976); details: HepG2 Attagene TRANS GAL4 internal marker reporter
Outline: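 Liver HepG2 line bearing multiplexed GAL4-UAS reporter constructs; 24 h chemical treatment. Transcripts were quantified as fluorescent fragments on capillary electrophoresis after RT-PCR and HpaI cut, with activity fitted upward from DMSO.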

[6] = molecular target: Glucocorticoid receptor (Homo sapiens) (UniProt P04150); experiment: ATG_GR_TRANS: Attagene TRANS-FACTORIAL HepG2 Assay for human Glucocorticoid Receptor (GR) (AID 2282978); details: HepG2 Attagene TRANS GR reporter, mRNA transcription;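 also: activators score as hits since higher reporter transcript over DMSO is fitted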
Outline: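 HepG2 cells transiently transfected with GAL4-UAS reporter units and exogenous GR-Gal4 chimera, dosed 24 h. Reporter mRNA by RT-PCR, FAM labeling, HpaI digest and capillary electrophoresis; gain-of-signal fit versus DMSO.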

[7] = molecular target: Bile acid receptor (Homo sapiens) (UniProt Q96RI1); experiment: ATG_FXR_TRANS: Attagene TRANS-FACTORIAL HepG2 Assay for Farnesoid X Receptor (FXR) (AID 2282979); details: HepG2 Attagene TRANS FXR-GAL4 reporter transcription;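 also: hits raise reporter mRNA above DMSO so AC50 marks FXR activation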
Outline: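 After 24 h chemical treatment of transfected HepG2 cells, GAL4-UAS reporter transcripts driven by an exogenous FXR-GAL4 fusion were measured by RT-PCR and capillary electrophoresis. Increases over DMSO were fitted.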

[8] = molecular target: Oxysterols receptor LXR-alpha (Homo sapiens) (UniProt Q13133); experiment: ATG_LXRa_TRANS: Attagene TRANS-FACTORIAL HepG2 Assay for human Liver X Receptor alpha (LXRa) (AID 2282980); details: HepG2 Attagene TRANS reporter, LXRa transactivation
Outline: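 In this multiplexed TRANS system, compounds act on HepG2 cells carrying GAL4-UAS reporter units and a receptor-GAL4 fusion for 24 h. Induced reporter RNA is amplified, fluorescently labelled and sized by capillary electrophoresis, with DMSO as baseline.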

[9] = molecular target: Oxysterols receptor LXR-beta (Homo sapiens) (UniProt P55055); experiment: ATG_LXRb_TRANS: Attagene TRANS-FACTORIAL HepG2 Assay for human Liver X Receptor beta (LXRb) (AID 2282981); details: HepG2 Attagene TRANS GAL4-LXRb reporter, mRNA
Outline: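 HepG2 cells transiently transfected with GAL4-UAS reporter units for chimeric NR-Gal4 proteins, dosed for 24 h. Reporter transcripts measured by RT-PCR and capillary electrophoresis; gain-of-signal fitting relative to DMSO.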

[10] = molecular target: Hepatocyte nuclear factor 4-alpha (Homo sapiens) (UniProt P41235); experiment: ATG_HNF4a_TRANS: Attagene TRANS-FACTORIAL HepG2 Assay for human Hepatocyte Nuclear Factor 4 alpha (HNF4a) (AID 2282982); details: HepG2 HNF4a transactivation reporter, mRNA readout
Outline: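 HepG2 cells transiently transfected with HNF4a-Gal4 chimera and GAL4-UAS reporter units, dosed for 24 h. Reporter mRNA measured by RT-PCR, fluorescent primer extension and capillary electrophoresis; gain-of-signal fitted relative to DMSO.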

[11] = ATG_M_06_TRANS: Attagene TRANS-FACTORIAL HepG2 Assay for M06 Transcription Factor (Internal Marker) (AID 2282983); details: HepG2 Attagene TRANS M06 internal marker reporter;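 also: reporter transcript level by RT-PCR then capillary electrophoresis fluorescence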
Outline: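 Internal-marker background readout from a multiplexed TRANS reporter system in HepG2; 24 h dosing; mRNA induction quantified by RT-PCR plus capillary electrophoresis fluorescence; DMSO as negative control and baseline.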

[12] = molecular target: Nuclear receptor subfamily 4 group A member 2 (Homo sapiens) (UniProt P43354); experiment: ATG_NURR1_TRANS: Attagene TRANS-FACTORIAL HepG2 Assay for human Nuclear Receptor Related Protein 1 (NURR1) (AID 2282985); details: HepG2 Attagene TRANS reporter, mRNA readout
Outline: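 HepG2 cells transiently transfected with NURR1-Gal4 chimera and GAL4-UAS reporter units; after 24 hr compound exposure, reporter mRNA quantified by RT-PCR and capillary electrophoresis; gain of signal fitted against DMSO.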

[13] = molecular target: Transcriptional activator Myb (Homo sapiens) (UniProt P10242); experiment: ATG_Myb_CIS: Attagene CIS-FACTORIAL HepG2 Assay for human Myeloblastosis (Myb) Proto-Oncogene Transcription Factor (AID 2282986; active = hit-call score of the fitted dose curve at least 0.9, where 1 is the maximum; inactive = score below 0.9); details: HepG2 Attagene CIS-FACTORIAL Myb reporter transcription; actives raise or lower the signal
Outline: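 Transiently transfected HepG2 cells carrying a multiplexed cis-promoter reporter set report endogenous Myb activity after 24 h compound exposure. Reporter mRNA is read by RT-PCR with capillary electrophoresis of fluorescent products, fitted bidirectionally against DMSO.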

[14] = molecular target: Nuclear respiratory factor 1 (Homo sapiens) (UniProt Q16656); experiment: ATG_NRF1_CIS: Attagene CIS-FACTORIAL HepG2 Assay for human Nuclear Respiratory Factor 1 (NRF1) Orphan Gene (AID 2282987; active = hit-call score of the fitted dose curve at least 0.9, where 1 is the maximum; inactive = score below 0.9); details: HepG2 NRF1 cis-element reporter, Attagene multiplex; actives raise or lower the signal
Outline: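 HepG2 cells transiently transfected with multiple cis-regulated reporter units, exposed 24 h. Reporter mRNAs measured by RT-PCR, fluorescent labelling, HpaI digestion and capillary electrophoresis; bidirectional fitting against DMSO.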

[15] = ATG_NFI_CIS: Attagene CIS-FACTORIAL HepG2 Assay for human Nuclear Factor I (NFI) (AID 2282989; active = hit-call score of the fitted dose curve at least 0.9, where 1 is the maximum; inactive = score below 0.9); details: HepG2 cis-regulatory reporter, NFI response element transcription; actives raise or lower the signal
Outline: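 After transient transfection of HepG2 with cis-promoter reporter constructs and 24 h dosing, RNA is reverse-transcribed, amplified, 6-FAM end-labelled and HpaI-digested before capillary analysis. Bidirectional curve fitting against DMSO.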

[16] = molecular target: Estrogen receptor (Homo sapiens) (UniProt P03372); experiment: ATG_ERa_TRANS: Attagene TRANS-FACTORIAL HepG2 Assay for human Estrogen Receptor alpha (ERa) (AID 2282970); details: HepG2 Attagene TRANS ERa GAL4 reporter, mRNA
Outline: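 Multiplexed cell-based reporter format in HepG2: chimeric ERa-Gal4 protein drives GAL4-UAS reporter transcription. Fluorescent reporter mRNA quantified by capillary electrophoresis 24 hours after dosing; endpoint fitted as signal gain against DMSO.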

[17] = molecular target: Steroid hormone receptor ERR1 (Homo sapiens) (UniProt P11474); experiment: ATG_ERRa_TRANS: Attagene TRANS-FACTORIAL HepG2 Assay for human Estrogen-Related Receptor alpha (ERRa) (AID 2282971); details: HepG2 Attagene TRANS reporter, ERRa transactivation
Outline: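 Signal gain relative to DMSO for an ERRa-Gal4 chimeric receptor, read as reporter mRNA by RT-PCR/capillary electrophoresis. Human HepG2 liver cells, transient multiplex reporter transfection, 24 h chemical exposure.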

[18] = molecular target: Estrogen-related receptor gamma (Homo sapiens) (UniProt P62508); experiment: ATG_ERRg_TRANS: Attagene TRANS-FACTORIAL HepG2 Assay for human Estrogen-Related Receptor gamma (ERRg) (AID 2282977); details: HepG2 Attagene TRANS reporter, ERRg transactivation;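 also: hits increase reporter signal over DMSO so potencies reflect activators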
Outline: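 Transfect HepG2 with multiple GAL4-UAS reporter transcription units; dose chemicals 24 h; isolate RNA, reverse-transcribe with oligo(dT), PCR-amplify, label with 6-FAM, digest with HpaI; size fragments by capillary electrophoresis. DMSO serves as negative control.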

[19] = ATG_M_32_TRANS: Attagene TRANS-FACTORIAL HepG2 Assay for M32 Transcription Factor (Internal Marker) (AID 2282984); details: HepG2 Attagene TRANS M32 internal marker reporter;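 also: transcript level of a background control reporter unit measured by RT-PCR and capillary electrophoresis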
Outline: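 HepG2 cells transiently transfected with GAL4-UAS reporter units, dosed for 24 hours. Reporter mRNA quantified by RT-PCR, 6-FAM labelling, HpaI digestion and capillary electrophoresis; internal-marker signal fitted upward relative to DMSO.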

Measured: AC50

Glucocorticoid receptor (Homo sapiens), sequence (P04150 whole entry, looked up, the tested form may be a part): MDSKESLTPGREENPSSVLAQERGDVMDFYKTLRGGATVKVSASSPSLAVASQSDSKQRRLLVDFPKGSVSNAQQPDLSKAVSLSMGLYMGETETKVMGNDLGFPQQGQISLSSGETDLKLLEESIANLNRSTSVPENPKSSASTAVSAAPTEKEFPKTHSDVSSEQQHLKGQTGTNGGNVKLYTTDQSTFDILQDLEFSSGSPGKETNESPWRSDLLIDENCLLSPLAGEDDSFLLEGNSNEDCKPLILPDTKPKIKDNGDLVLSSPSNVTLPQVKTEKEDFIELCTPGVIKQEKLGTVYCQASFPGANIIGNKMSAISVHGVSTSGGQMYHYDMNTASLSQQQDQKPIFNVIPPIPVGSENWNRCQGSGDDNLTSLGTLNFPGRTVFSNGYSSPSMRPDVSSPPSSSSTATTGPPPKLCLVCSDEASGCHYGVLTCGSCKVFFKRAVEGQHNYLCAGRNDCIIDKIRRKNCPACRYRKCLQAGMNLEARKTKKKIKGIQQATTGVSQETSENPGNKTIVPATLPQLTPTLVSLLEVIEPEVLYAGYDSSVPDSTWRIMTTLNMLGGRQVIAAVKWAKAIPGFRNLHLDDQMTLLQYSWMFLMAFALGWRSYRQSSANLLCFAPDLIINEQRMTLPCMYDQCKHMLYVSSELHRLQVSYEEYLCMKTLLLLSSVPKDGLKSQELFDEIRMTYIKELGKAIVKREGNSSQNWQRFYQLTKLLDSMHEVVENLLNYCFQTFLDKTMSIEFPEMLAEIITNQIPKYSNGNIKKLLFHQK
Estrogen-related receptor gamma (Homo sapiens), sequence (P62508 whole entry, looked up, the tested form may be a part): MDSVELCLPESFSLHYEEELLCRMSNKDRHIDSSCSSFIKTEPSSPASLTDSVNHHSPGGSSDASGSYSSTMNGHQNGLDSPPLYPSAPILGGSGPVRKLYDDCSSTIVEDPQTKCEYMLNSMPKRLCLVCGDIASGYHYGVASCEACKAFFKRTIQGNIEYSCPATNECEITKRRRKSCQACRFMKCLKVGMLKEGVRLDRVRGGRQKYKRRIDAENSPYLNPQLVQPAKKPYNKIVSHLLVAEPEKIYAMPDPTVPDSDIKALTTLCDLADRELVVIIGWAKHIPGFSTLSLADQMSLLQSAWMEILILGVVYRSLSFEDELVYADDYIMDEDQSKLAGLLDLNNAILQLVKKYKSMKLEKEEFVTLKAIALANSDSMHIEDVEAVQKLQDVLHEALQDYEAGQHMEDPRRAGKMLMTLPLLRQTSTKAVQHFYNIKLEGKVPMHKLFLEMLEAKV
Nuclear receptor subfamily 1 group I member 3 (Homo sapiens), sequence (Q14994 whole entry, looked up, the tested form may be a part): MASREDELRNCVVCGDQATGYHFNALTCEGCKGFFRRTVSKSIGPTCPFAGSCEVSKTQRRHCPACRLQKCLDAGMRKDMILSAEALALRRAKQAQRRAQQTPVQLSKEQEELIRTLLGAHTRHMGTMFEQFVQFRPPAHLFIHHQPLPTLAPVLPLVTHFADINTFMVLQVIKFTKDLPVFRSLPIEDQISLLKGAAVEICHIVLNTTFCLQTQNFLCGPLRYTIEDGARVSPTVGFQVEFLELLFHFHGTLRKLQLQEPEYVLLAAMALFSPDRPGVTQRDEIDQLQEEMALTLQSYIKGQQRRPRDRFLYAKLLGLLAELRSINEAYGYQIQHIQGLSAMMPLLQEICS
X-box-binding protein 1 (Homo sapiens), sequence (P17861 whole entry, looked up): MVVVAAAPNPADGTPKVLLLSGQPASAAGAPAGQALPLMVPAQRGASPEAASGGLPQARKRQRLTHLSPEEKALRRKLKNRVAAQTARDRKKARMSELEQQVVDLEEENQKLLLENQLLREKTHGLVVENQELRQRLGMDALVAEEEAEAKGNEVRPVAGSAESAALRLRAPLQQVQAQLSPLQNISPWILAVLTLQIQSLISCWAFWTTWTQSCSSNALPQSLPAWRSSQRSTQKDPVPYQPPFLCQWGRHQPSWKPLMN
Hepatocyte nuclear factor 4-alpha (Homo sapiens), sequence (P41235 whole entry, looked up, the tested form may be a part): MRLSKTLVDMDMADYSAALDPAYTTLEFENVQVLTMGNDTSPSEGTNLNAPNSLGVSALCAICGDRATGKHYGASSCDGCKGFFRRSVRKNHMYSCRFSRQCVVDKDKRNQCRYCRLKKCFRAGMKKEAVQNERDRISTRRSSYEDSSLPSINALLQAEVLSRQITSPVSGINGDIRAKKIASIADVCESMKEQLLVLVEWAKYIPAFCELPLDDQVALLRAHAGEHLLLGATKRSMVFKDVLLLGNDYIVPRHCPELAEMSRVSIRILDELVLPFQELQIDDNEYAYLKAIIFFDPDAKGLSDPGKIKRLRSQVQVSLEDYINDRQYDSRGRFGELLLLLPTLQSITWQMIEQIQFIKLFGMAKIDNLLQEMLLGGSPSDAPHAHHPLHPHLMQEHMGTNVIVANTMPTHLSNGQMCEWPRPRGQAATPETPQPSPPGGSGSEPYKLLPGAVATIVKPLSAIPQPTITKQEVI
Estrogen receptor (Homo sapiens), sequence (P03372 whole entry, looked up, the tested form may be a part): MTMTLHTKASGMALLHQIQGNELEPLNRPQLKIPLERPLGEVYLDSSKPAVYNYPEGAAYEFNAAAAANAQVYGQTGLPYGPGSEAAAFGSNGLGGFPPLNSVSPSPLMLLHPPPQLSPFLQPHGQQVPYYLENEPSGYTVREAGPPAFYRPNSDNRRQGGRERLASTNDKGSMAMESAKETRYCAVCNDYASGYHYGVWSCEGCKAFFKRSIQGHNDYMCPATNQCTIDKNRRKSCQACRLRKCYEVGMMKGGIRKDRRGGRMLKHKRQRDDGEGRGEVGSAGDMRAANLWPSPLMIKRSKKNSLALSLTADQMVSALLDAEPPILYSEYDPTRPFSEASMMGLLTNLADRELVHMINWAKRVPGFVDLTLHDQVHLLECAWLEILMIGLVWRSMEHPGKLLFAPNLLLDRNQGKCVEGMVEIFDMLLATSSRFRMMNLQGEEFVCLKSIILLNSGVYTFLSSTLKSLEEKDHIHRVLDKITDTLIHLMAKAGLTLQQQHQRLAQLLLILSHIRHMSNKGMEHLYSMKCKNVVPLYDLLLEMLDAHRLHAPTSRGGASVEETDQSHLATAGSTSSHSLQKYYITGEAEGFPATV
Oxysterols receptor LXR-alpha (Homo sapiens), sequence (Q13133 whole entry, looked up, the tested form may be a part): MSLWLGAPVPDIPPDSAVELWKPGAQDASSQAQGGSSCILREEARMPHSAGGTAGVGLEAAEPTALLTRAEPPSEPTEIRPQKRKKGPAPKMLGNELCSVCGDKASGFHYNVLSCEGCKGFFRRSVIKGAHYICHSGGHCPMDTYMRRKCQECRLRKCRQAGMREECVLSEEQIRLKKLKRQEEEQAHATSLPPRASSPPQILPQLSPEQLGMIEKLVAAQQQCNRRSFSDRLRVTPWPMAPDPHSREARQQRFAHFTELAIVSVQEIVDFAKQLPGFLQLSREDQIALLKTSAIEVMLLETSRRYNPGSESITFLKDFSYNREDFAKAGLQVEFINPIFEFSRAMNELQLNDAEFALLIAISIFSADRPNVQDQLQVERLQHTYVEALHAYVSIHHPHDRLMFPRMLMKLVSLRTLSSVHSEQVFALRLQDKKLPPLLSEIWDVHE
Transcriptional activator Myb (Homo sapiens), sequence (P10242 whole entry, looked up): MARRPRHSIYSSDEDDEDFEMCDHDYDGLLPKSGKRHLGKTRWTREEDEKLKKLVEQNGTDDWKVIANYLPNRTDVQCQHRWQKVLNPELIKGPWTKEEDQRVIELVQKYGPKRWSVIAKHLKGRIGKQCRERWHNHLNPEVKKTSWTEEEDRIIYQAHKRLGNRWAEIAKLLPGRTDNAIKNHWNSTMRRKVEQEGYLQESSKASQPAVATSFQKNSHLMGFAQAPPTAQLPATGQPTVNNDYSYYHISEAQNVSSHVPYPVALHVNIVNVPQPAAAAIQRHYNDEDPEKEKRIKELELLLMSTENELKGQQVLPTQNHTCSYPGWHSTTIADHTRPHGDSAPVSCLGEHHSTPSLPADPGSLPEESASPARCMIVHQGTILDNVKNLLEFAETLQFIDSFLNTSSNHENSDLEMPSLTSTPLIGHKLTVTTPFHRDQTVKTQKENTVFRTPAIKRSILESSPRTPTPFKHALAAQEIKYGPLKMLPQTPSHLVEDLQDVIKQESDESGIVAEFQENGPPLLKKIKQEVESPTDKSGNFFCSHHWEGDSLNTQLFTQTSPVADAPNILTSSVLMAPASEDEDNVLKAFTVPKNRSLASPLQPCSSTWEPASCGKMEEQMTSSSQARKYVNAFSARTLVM
Bile acid receptor (Homo sapiens), sequence (Q96RI1 whole entry, looked up, the tested form may be a part): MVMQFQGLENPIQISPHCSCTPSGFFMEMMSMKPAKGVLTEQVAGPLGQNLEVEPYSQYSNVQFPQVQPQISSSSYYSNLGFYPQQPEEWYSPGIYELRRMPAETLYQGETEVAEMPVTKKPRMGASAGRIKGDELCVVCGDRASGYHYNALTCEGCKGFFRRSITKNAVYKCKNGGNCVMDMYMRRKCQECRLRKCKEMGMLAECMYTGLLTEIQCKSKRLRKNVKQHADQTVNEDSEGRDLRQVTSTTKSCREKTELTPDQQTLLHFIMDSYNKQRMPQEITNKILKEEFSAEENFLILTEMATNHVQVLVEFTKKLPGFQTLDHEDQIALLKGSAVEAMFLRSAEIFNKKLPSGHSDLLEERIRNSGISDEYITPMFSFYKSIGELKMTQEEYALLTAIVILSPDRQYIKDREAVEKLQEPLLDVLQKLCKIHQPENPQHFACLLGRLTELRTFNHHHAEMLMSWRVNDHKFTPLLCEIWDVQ
Nuclear respiratory factor 1 (Homo sapiens), sequence (Q16656 whole entry, looked up): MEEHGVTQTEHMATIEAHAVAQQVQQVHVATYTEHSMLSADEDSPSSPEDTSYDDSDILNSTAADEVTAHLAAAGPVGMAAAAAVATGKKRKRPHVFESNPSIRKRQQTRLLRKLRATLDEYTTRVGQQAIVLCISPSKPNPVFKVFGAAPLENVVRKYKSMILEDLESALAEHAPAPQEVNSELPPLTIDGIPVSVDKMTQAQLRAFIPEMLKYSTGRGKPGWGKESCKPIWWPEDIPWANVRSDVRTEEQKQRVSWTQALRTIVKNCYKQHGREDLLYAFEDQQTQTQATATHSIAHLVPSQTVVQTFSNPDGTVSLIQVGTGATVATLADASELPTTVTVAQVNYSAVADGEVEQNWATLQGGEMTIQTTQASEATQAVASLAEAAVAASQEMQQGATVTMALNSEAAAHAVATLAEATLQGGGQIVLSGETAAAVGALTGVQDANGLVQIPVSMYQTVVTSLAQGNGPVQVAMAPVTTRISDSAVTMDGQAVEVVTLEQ

CCCCCCC(C=O)=Cc1ccccc1
active: [3] 60 µM | [15] 60 µM
inactive: [1] | [2] | [3] | [4] | [5] | [6] | [7] | [8] | [9] | [10] | [11] | [12] | [13] | [14] | [15]

O=C(O)c1cccnc1
inactive: [1] | [2] | [3] | [4] | [5] | [7] | [11] | [12] | [13] | [14] | [15]
active: [3] 25.2 µM

CCc1nc(N)nc(N)c1-c1ccc(Cl)cc1
inactive: [1] | [16] | [6] | [7] | [11] | [13] | [15]
active: [3] 147 µM | [14] 48.8 µM

O=NO
inactive: [1] | [2] | [3] | [5] | [10] | [11] | [12] | [13] | [15]

Cc1cc(Cc2ccc(N)c(C)c2)ccc1N
not listed: [8] | [9] | [10] | [16] | [17] | [18] | [19]
inactive: all other assays above

COc1ccc(C(=O)Nc2nc3ccccc3c(NCc3ccccc3)c2C#N)cc1
not listed: [2] | [5] | [6] | [7] | [11] | [19]
inactive: all other assays above

COC(=O)CCC(=O)OC
inactive: [1] | [2] | [16] | [3] | [4] | [7] | [13] | [14] | [15]

CCCCC(CC)COC(=O)CCCCCCCC(=O)OCC(CC)CCCC (stereo unspecified)
not listed: [4] | [5] | [8] | [10] | [14] | [16] | [18] | [19]
inactive: all other assays above

Oc1ccccc1O
inactive: [1] | [2] | [4] | [6] | [12] | [13] | [15]
active: [3] 35.7 µM

Cc1ccc(-c2cc(C(F)(F)F)nn2-c2ccc(S(N)(=O)=O)cc2)cc1
inactive: [1] | [16] | [3] | [18] | [6] | [11] | [12] | [13] | [15]

NC(=Nc1ccccc1)Nc1ccccc1
active: [3] 57.2 µM
not listed: [2] | [5] | [8] | [12] | [17] | [18] | [19]
inactive: all other assays above

CC1(C)C(=O)NC(=O)N1CO
active: [16] 123 µM
inactive: [1] | [3] | [4] | [5] | [6] | [10] | [12] | [13] | [14] | [15]

CN(C)CCCN(C)CCCN(C)C
active: [8] 23.8 µM
inactive: [1] | [16] | [3] | [4] | [7] | [13] | [15]

COc1ccc(OC(F)(F)F)cc1CN[C@H]1CCCN[C@H]1c1ccccc1
not listed: [5] | [6] | [7] | [8] | [14] | [17] | [18] | [19]
inactive: all other assays above

CCCCCCCC(=O)OC
inactive: [1] | [16] | [3] | [4] | [9] | [11] | [12] | [13] | [14] | [15]

O=C(O)CN(CC(=O)O)CC(=O)O
active: [13] 386 nM
not listed: [4] | [5] | [9] | [14] | [16] | [17] | [19]
inactive: all other assays above

CC(=O)OC1CC(C)OC(C)O1 (stereo unspecified)
not listed: [6] | [8] | [10] | [11] | [16] | [19]
inactive: all other assays above

Nc1nc(=S)c2[nH]cnc2[nH]1
not listed: [4] | [5] | [6] | [7] | [17] | [18] | [19]
inactive: all other assays above

O=C1NC(=O)C(c2ccccc2)(c2ccccc2)N1
inactive: [1] | [3] | [6] | [10] | [11] | [19] | [12] | [13] | [14] | [15]

O=C1O[C@H]([C@H](O)CO)C(O)=C1O
inactive: [1] | [3] | [4] | [5] | [6] | [12] | [13] | [15]

CC(=O)OCC(COC(C)=O)OC(C)=O
inactive: [1] | [3] | [18] | [6] | [9] | [10] | [11] | [13] | [14] | [15]
